Screens deposited in PubChem by Broad Institute.
A selection: hits, their analogues and other compounds. The true share with any hit is near 7.7%.
PD-1 reversal: reversal of PD-1 mediated T-cell inhibition. primary human CD4 T cells, PD-L1 beads, CellTiter-Glo 96 h. activation, % (test concentration not listed). 29,000 tested, under 10 active; call rule not given here
NOMO-1 viab: STK33 inhibitor candidate reducing NOMO-1 cell viability; NOMO-1 AML viability, CellTiter-Glo luminescence, 72 h; 37,000 tested, 7.5% active; inhibition, % (no concentration beside the values); in the data active means inhibition above about 80%; inconclusive means no clear call, values can overlap the other calls
Hedgehog inh: Sonic Hedgehog pathway inhibition; Shh-LIGHT2 Gli-luciferase reporter, 30 h; inhibition, % (concentration not given with the values); 22,000 tested, 2.1% active; AID 2313;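 active means mean inhibition across valid replicates above about 65%, limit read from the data; inconclusive means mean under the limit, yet half or more replicates past it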;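 further: pathway switched on by Shh-conditioned medium diluted 1 in 25 in low serum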
Of the large screens only hits and unclear results are named; the others gave an inactive call.

Cc1ccc(S(=O)(=O)Nc2ccc3c(c2)C(=O)N([C@H](C)CO)C[C@H](C)[C@H](CN(C)Cc2ccc(C(F)(F)F)cc2)OCCCC[C@@H](C)O3)cc1	NOMO-1 viab 126
C[C@@H]1CCCCO[C@@H](CN(C)C(=O)Nc2ccc(C(F)(F)F)cc2)[C@@H](C)CN([C@H](C)CO)C(=O)c2cc(NS(=O)(=O)c3cccs3)ccc2O1	NOMO-1 viab 114, Hedgehog inh 83
O=c1cc(N2CCOCC2)oc2c1ccc1ccccc12	none
C[C@H](CO)N1C[C@H](C)[C@@H](CN(C)Cc2ccc(C(F)(F)F)cc2)Oc2ccc(NS(=O)(=O)c3ccc(F)cc3)cc2C1=O	none (no result: Hedgehog inh)
C[C@@H]1CCCCO[C@H](CN(C)C)[C@@H](C)CN([C@H](C)CO)C(=O)c2cc(NC(=O)Nc3ccc(C(F)(F)F)cc3)ccc2O1	none
CC1=CS(=O)(=O)CC1SC(=S)NC(C)C (configuration not stated)	NOMO-1 viab inconclusive
Cc1ccnc(NC(c2ccc([N+](=O)[O-])cc2)c2ccc3ccc(C)nc3c2O)c1 (configuration not stated)	NOMO-1 viab 118 (no result: PD-1 reversal, Hedgehog inh)
C[C@@H]1CCCCO[C@@H](CN(C)C(=O)Nc2cccc3ccccc23)[C@@H](C)CN([C@H](C)CO)C(=O)c2cc(NS(=O)(=O)c3ccc(F)cc3)ccc2O1	none (no result: PD-1 reversal)
Cc1onc(-c2ccccc2Cl)c1C(=O)NCCc1ccc(S(N)(=O)=O)cc1	none (no result: PD-1 reversal, Hedgehog inh)
Cc1ccc(S(=O)(=O)Nc2ccc3c(c2)C(=O)N([C@H](C)CO)C[C@@H](C)[C@@H](CN(C)Cc2ccc(C(F)(F)F)cc2)O3)cc1	NOMO-1 viab 122
CC(=O)Nc1ccc(NC(=O)Cn2cc([N+](=O)[O-])cn2)cc1	none (no result: Hedgehog inh)
C[C@@H]1CN([C@@H](C)CO)C(=O)Cc2cc(NC(=O)CCC(F)(F)F)ccc2O[C@@H]1CN(C)Cc1ccc(Cl)c(Cl)c1	NOMO-1 viab 124
Cc1ccc(S(=O)(=O)Nc2ccc3c(c2)C(=O)N([C@H](C)CO)C[C@H](C)[C@@H](CN(C)Cc2ccc(C(F)(F)F)cc2)O3)cc1	none (no result: PD-1 reversal)
CCOC(=O)c1cnc2ccc(OCC)cc2c1N(C)Cc1ccccc1	NOMO-1 viab 96
OC(COc1ccccc1F)Cn1cnc2ccccc21 (configuration not stated)	none (no result: Hedgehog inh)
COc1ccc([N+](=O)[O-])cc1NC(=O)CN(c1ccc(Cl)c(Cl)c1)S(C)(=O)=O	none (no result: PD-1 reversal, Hedgehog inh)
C[C@@H]1CN([C@@H](C)CO)C(=O)Cc2cc(NC(=O)Nc3ccc(C(F)(F)F)cc3)ccc2O[C@@H]1CN(C)S(=O)(=O)c1cn(C)cn1	NOMO-1 viab 112, Hedgehog inh inconclusive
C[C@@H]1CN([C@H](C)CO)C(=O)c2cccc(NC(=O)c3nc4ccccc4s3)c2O[C@H]1CN(C)Cc1ccc(C(F)(F)F)cc1	NOMO-1 viab 101
Cc1c(-c2ccccc2)[n+](=O)c(-c2ccc(Br)cc2)c(C)n1[O-]	Hedgehog inh 67
C[C@@H]1CCCCO[C@H](CN(C)Cc2ccc(C(F)(F)F)cc2)[C@@H](C)CN([C@H](C)CO)C(=O)c2cc(NS(=O)(=O)c3ccc(F)cc3)ccc2O1	NOMO-1 viab 100 (no result: PD-1 reversal)
Cc1cccc(NC(=O)CCC(=O)O)c1	none (no result: PD-1 reversal, Hedgehog inh)
COc1ccc(S(=O)(=O)Nc2cccc3c2O[C@H](CN(C)Cc2ccc(C(F)(F)F)cc2)[C@H](C)CN([C@@H](C)CO)C3=O)cc1	none
N#Cc1c(C(F)(F)F)cc(-c2cccs2)nc1S/C=C/C(=O)c1ccccc1	NOMO-1 viab 116
C[C@@H]1CN([C@@H](C)CO)C(=O)c2cc(NC(=O)CCC(F)(F)F)ccc2O[C@H]1CN(C)Cc1ccc(Cl)c(Cl)c1	none
C[C@@H]1CN([C@H](C)CO)C(=O)Cc2cc(NC(=O)CCN3CCOCC3)ccc2O[C@H]1CN(C)Cc1ccc(C(=O)Nc2ccccc2N)cc1	none (no result: Hedgehog inh)
C[C@@H]1CCCCO[C@@H](CN(C)Cc2ccccc2)[C@@H](C)CN([C@H](C)CO)C(=O)c2cc(NC(=O)Nc3ccc(F)cc3)ccc2O1	none (no result: Hedgehog inh)
O=C(CC1(O)C(=O)Nc2ccccc21)c1ccc(OCC(=O)N2CCOCC2)cc1 (configuration not stated)	none (no result: PD-1 reversal, Hedgehog inh)
C[C@@H]1CCCCO[C@H](CN(C)S(=O)(=O)c2ccc(F)cc2)[C@@H](C)CN([C@H](C)CO)C(=O)c2cc(NC(=O)Nc3ccc(C(F)(F)F)cc3)ccc2O1	NOMO-1 viab 98
Cc1ccc(OCC(=O)Nc2ccc(Br)cc2C(=O)O)cc1C	none (no result: Hedgehog inh)
Cc1cc(Cn2ccc(C(F)(F)F)n2)c(C)c(-c2c(C#N)c(N)nc3c2CCCC3)c1	none (no result: PD-1 reversal, Hedgehog inh)
COC(=O)c1c(NC(=O)CC2Nc3cccc4cccc(c34)NC2=O)sc2c1CCCC2 (configuration not stated)	none (no result: Hedgehog inh)
C[C@@H]1CN([C@H](C)CO)C(=O)Cc2cc(NC(=O)CCN3CCOCC3)ccc2O[C@@H]1CN(C)Cc1ccc(C(=O)O)cc1	none
CC(C)(C)NC(=O)N1CCN(c2ccc(C#N)cn2)CC1	none
C[C@@H]1CCCCO[C@H](CN(C)C(=O)Nc2ccc(C(F)(F)F)cc2)[C@@H](C)CN([C@H](C)CO)C(=O)c2cc(NS(=O)(=O)c3cccs3)ccc2O1	none (no result: Hedgehog inh)
C[C@@H]1CCCCO[C@H](CN(C)C(=O)Nc2ccc(F)cc2)[C@@H](C)CN([C@H](C)CO)C(=O)c2cc(NS(=O)(=O)c3ccc(Cl)cc3)ccc2O1	none (no result: PD-1 reversal)
O=C(NCCCN1CCOCC1)C(=O)NC1CC1	none (no result: Hedgehog inh)
C[C@H]1CN([C@@H](C)CO)C(=O)c2cccc(NC(=O)C3CCCCC3)c2O[C@H]1CN(C)Cc1ccc(C(=O)Nc2ccccc2N)cc1	NOMO-1 viab 127 (no result: Hedgehog inh)
C[C@H](CO)N1C[C@H](C)[C@H](CN(C)Cc2ccc(C(=O)O)cc2)Oc2c(NC(=O)Nc3ccc(F)cc3)cccc2C1=O	none
C=CCNC(=O)CC1CCCCC1	none
O=C(CSc1nc2ccccc2s1)NC1CCCCC1	none (no result: Hedgehog inh)
Cc1nnc(SCC(=O)Nc2cccc3ccccc23)s1	none (no result: Hedgehog inh)
C[C@H]1C[C@@H]2[C@H]([C@@H](O)C[C@@]3(C)[C@H]2CC[C@]3(O)C(=O)CO)[C@@]2(C)C=CC(=O)C=C12	Hedgehog inh 70 (no result: PD-1 reversal)
C=C1CC[C@@H]2[C@](C)(CO[C@@H]3O[C@H](CO)[C@@H](O)[C@H](O)[C@H]3O)CCC[C@@]2(C)[C@@H]1CCC1=CCOC1=O	none
O[C@H]1C=C2CCN3Cc4cc5c(cc4C(C23)[C@@H]1O)OCO5 (some centres not stated)	NOMO-1 viab 110, Hedgehog inh 99 (no result: PD-1 reversal)
